Consider five compounds from PubChem BioAssay (NCATS).

Records with an inconclusive call do not appear. Where a call stands in place of a potency, no number is given. Calls of active or inactive are those of the source. Calls follow the shape of the dose curve; as a rule, active = well fitted inhibition curve with a large enough effect; inconclusive = small, poorly fitted or top-dose-only effect; inactive = flat fitted curve, though single readings scatter.

Calcium and integrin-binding protein 1 (Homo sapiens), sequence (Q99828 whole entry, looked up): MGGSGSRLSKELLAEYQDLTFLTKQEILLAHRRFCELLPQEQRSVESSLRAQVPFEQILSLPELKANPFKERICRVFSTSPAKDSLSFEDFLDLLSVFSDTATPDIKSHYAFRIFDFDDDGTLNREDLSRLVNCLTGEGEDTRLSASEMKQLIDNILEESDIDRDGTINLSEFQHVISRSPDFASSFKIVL

The assay has as its target Calcium and integrin-binding protein 1 (Homo sapiens) (UniProt Q99828). In words: Primary qHTS for Identification of Calcium Integrin Binding Protein 1 (CIB1) Competitor (AID 1508620).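 Also: GST tagged CIB1 binding a fluorescein labelled alphaIIb integrin peptide tracer; top concentration of the series differs between compounds.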 The following applies: CIB1-GST / FITC-alphaIIb peptide fluorescence polarization; series mostly up to 114 µM. The method in brief: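 CIB1-GST (1 uM final) and compound incubated 15 min at room temperature before adding FITC-alphaIIb peptide tracer (100 nM final). Competition for binding read by fluorescence polarization (ex 480, em 540) after another 15 min at room temperature.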
`Cc1cccc(C)c1SC1=NS(=O)(=O)c2ccccc21`: the Potency result is “inactive”.
As to `CC(=O)c1ccc(N2CCN(C(=O)c3ccc4c(c3)CC(=O)N4)CC2)cc1`, the Potency result is “inactive”.
Regarding `COc1ccc(C2Nc3ccccc3C(=O)N2Cc2ccccc2)cc1COc1ccccc1OC` (stereo not given), the Potency entry was “inactive”.
Take `Cc1ccc(-c2ccc(=O)n(CCNC(C)c3ccco3)n2)cc1` (stereo not given): the Potency result was “inactive”.
Take `Cc1cc(C)nc(NC(=S)N2CCN(c3ncnc4ccccc34)CC2)c1`: the Potency result was “inactive”.
